Activity calls are given as the source filed them. The calls were made as follows: active = hit-call score of the fitted dose curve at least 0.9, where 1 is the maximum; inactive = score below 0.9.
assay: APR_HepG2_MitoMembPot_72hr: Apredica 72-hour HepG2 Assay for Mitochondrial Membrane Potential (AID 2282917); details: imaging, actives raise or lower the signal
Method: APR_HepG2_72hr is a cell-based, multiplexed-readout assay that uses HepG2, a human liver cell line, with measurements taken at 72 hours after chemical dosing in a 384-well plate.APR_HepG2_MitoMembPot_72hr is one of 10 assay component(s) measured or calculated from the APR_HepG2_72hr assay. It is designed to make measurements of dye binding, a form of membrane potential reporter, as detected with fluorescence intensity signals by HCS Fluorescent Imaging technology.Data from the assay component APR_HepG2_MitoMembPot_72hr was analyzed into 1 assay endpoint. This assay endpoint, APR_HepG2_MitoMembPot_72hr, was analyzed with bidirectional fitting relative to DMSO as the negative control and baseline of activity. Using a type of membrane potential reporter, gain or loss-of-signal activity can be used to understand changes in the signaling. Furthermore, this assay endpoint can be referred to as a primary readout, because this assay has produced multiple assay endpoints where this one serves a signaling function. To generalize the intended target to other relatable targets, this assay endpoint is annotated to the cell morphology intended target family, where the subfamily is organelle conformation.
Cells were treated with dimethyl sulfoxide (DMSO) as a solvent control at a final concentration of 0.5% v/v or with compounds in DMSO with a resulting final DMSO concentration of 0.5% v/v. Compound treatment was done at concentrations of 0.39, 0.78, 1.56, 3.12, 6.24, 12.5, 25, 50, 100, and 200 uM in duplicate on each plate. Cells were treated with compounds for 1, 24, or 72 hr. Carbonyl […] m-chloro-phenylhydrazone (CCCP) and taxol were used as positive controls for mitochondrial function and cytoskeletal stability, respectively; DMSO served as the negative control for this experiment. Cells were fixed by the direct addition of 50 uL formaldehyde in Hank's Balanced Salt Solution (HBSS) to a final concentration of 3.7%. After incubation in the fixation medium for 30 min at room temperature (293-298 K), cells were rinsed twice with HBSS and treated with cell permeabilization buffer (16 uL of 0.5% Triton X-100) for 10 min at room temperature (293-298 K) before labeling. For mitochondrial membrane potential and mitochondrial measurements, pre-fixed cells were incubated with 50 uL of MitoTracker Red CMXRos (Invitrogen) at a concentration of 250 nM for 30 min before fixation. In the remaining cases, post-fixed cells were labeled by incubation with a multiplexed mixture of primary antibodies in HBSS for 60 min at room temperature (293-298 K) to detect immunoreactivity of c-Jun (1:500), phospho-histone H3 (1:100), phospho-histone H2A.x (1:200), p53 (1:400), alpha-tubulin (1:200) and Hoechst 33342 (2 ug/mL). Cells were labeled for multiplexed imaging on two separate plates: a) Hoechst 33342, MitoTracker Red, phospho-histone H3, and alpha-tubulin, and b) Hoechst 33342, phospho-histone H2A.x, and c-Jun. A final rinse with HBSS (50 uL) was performed before analysis. The primary and secondary antibodies for the proteins were phospho-histone H3 (rabbit anti-phospho-histone H3 and FITC-donkey anti-rabbit IgG), phospho-histone H2A.x (mouse anti-phospho-histone H2A.x and FITC-donkey anti-mouse IgG), c-Jun (rabbit anti-phospho-c-Jun and Cy3-donkey anti-rabbit IgG), p53 (sheep anti-p53 and Cy5-donkey anti-sheep IgG), alpha-tubulin (mouse anti-alpha-tubulin and Cy5-donkey anti-mouse IgG). These antibodies are available as the CellCiphr HepG2 assay kit (Millipore).Digital images of each well were captured using a Cellomics ArrayScan VTI (Thermo Scientific Cellomics) (0.8 NA objective, 0.63x optical coupler, and XF-93 filter set) at 20x magnification. The images were acquired using the autofocus feature of the ArrayScan instrument, which entails the following steps. First, the camera focuses on channel 1 (Hoechst 33342), where nuclei are identified. Second, a Z offset of 1 um is used for capturing mitochondria (MitoTracker Red). […]

SMILES	outcome	AC50
CC(C)(C)c1csc(-c2cc3cc(OCc4ccccc4CC(=O)O)ccc3o2)n1	inactive	
O=C1CCC(C2CCCCC2)CC1	inactive	
C[C@]12CC[C@@H]3c4ccc(O)cc4CC[C@H]3[C@@H]1CC[C@H]2O	inactive	
CC(C)(O)c1ccc(CNC(=O)c2cccnc2Oc2ccc3nonc3c2)cc1	inactive	
CC(=O)N1CCN(c2ccc(OC[C@H]3CO[C@](Cn4ccnc4)(c4ccc(Cl)cc4Cl)O3)cc2)CC1	inactive	
OCCO	inactive	
CO[C@H]1/C=C/O[C@@]2(C)Oc3c(C)c(O)c4c(O)c(c(/C=N/N5CCN(C)CC5)c(O)c4c3C2=O)NC(=O)/C(C)=C\C=C\[C@H](C)[C@H](O)[C@@H](C)[C@@H](O)[C@@H](C)[C@H](OC(C)=O)[C@@H]1C	inactive	
CC1=CC(=O)/C(=C(/C)O)C(=O)O1	inactive	
CCOC(=O)O[C@H](C)OC(=O)c1ccc2c(c1)cc(C(=O)NC1CCN(C(C)C)CC1)n2Cc1cc(-c2ccc(Cl)s2)on1	inactive	
CCCC(=O)OCCC(C)C	inactive	
NC(=O)c1nc(-c2cccc(-c3cc(F)ccc3OCC(F)(F)C(F)(F)F)c2)n[nH]1	inactive	
CCCCCCCCN(C)CCCCCCCC	inactive	
Clc1cc(Cl)c2c(c1)N=C1CCCCCN1C2	inactive	
CCCCCCCCCCCCO	inactive	
O=C(O)Cn1c(=O)n(Cc2ccc(Br)cc2F)c(=O)c2ccc(Cl)cc21	inactive	
CC(C)(C)c1cc(/C=C2\SC(N)=NC2=O)cc(C(C)(C)C)c1O	inactive	
Clc1ccccc1C(c1ccccc1)(c1ccccc1)n1ccnc1	inactive	
c1ccc(C[n+]2cccc3ccccc32)cc1	inactive	
O=C(OCCCCCCOC(=O)c1ccccc1)c1ccccc1	inactive	
CN(C[C@@H](CC[N+]12CCC(C3CCCCC3)(CC1)CC2)c1ccc(Cl)c(Cl)c1)C(=O)c1cc(C(F)(F)F)cc(C(F)(F)F)c1		47.8 µM (active)

SMILES	outcome	AC50
CC(O)CC(C)(C)O (stereo not given)		1.62 µM (active)
CCCCCCCC[Si](OCC)(OCC)OCC	inactive	
COCC(C)OCC(C)OCC(C)O (stereo not given)	inactive	
O=c1c(-c2ccc(O)cc2)coc2cc(O)cc(O)c12		57 µM (active)
CN(C)c1ccc(C(=C2C=CC(=[N+](C)C)C=C2)c2ccc(N(C)C)cc2)cc1		0.384 µM (active)
CCCCCCCCCC(=O)O	inactive	
CCCCOC(=O)CC(CC(=O)OCCCC)(OC(C)=O)C(=O)OCCCC	inactive	
O=C1O[C@H]([C@@H](O)CO)C(O)=C1O	inactive	
CCCCCc1ccc(N)cc1	inactive	
CCN(Cc1cccc(S(=O)(=O)O)c1)c1ccc(C(=C2C=CC(=[N+](CC)Cc3cccc(S(=O)(=O)O)c3)C=C2)c2ccccc2S(=O)(=O)[O-])cc1	inactive	
c1ccc2n[nH]nc2c1	inactive	
CCCCOC(=O)c1ccc(O)cc1	inactive	
Cc1cc2c(cc1C(F)(F)F)N(C(=O)Nc1ccc(Oc3cccnc3C)nc1)CC2	inactive	
Cc1ccc2oc(CN(Cc3ccccc3)C(=O)Nc3c(F)cc(F)cc3F)c(-c3ccc(Cl)cc3)c2c1	inactive	
O=C(O)Cc1cc(I)c(Oc2ccc(O)c(I)c2)c(I)c1	inactive	
COc1cc(C(=O)NC2CCN(C)CC2)ccc1Nc1ncc2c(n1)N(C1CCCC1)CC(F)(F)C(=O)N2C	inactive	
O=CCCCC=O	inactive	
O=C(O)c1ccccc1C(=O)OCc1ccccc1	inactive	
Oc1ccc2ccccc2c1	inactive	
Cc1oc2c(NC(=O)c3c(Cl)cccc3Cl)cccc2c1C(C)(C)O	inactive	

Source: PubChem BioAssay (EPA / NIEHS)
